High-throughput results deposited in PubChem by National Center for Advancing Translational Sciences (NCATS).
KB-3-1 tox: kills parental KB-3-1 adenocarcinoma cells; KB-3-1 viability, CellTiter-Glo ATP luminescence, 72 h; Potency, µM (series often up to 46.1 µM), most hits filed as cytotoxic; 400,000 compounds, 1.4% hits; AID 1347075; also: % is scaled to controls: 0 for no effect and ±100 for the full control effect; nearly all actives have a fitted effect of over 60% in size
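72 h, 37 °C compound treatment of KB-3-1 parental cells; CellTiter-Glo added, 10 min, luminescence read. Data corrected against DMSO-only plates and normalized before curve fitting.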
MCF10A rereplic: DNA re-replication induction in MCF 10a cells. AID 624296. Potency, µM (titrated, usually from 46.1 µM), without a hit: at the top dose activity, positive = re-replication, most hits filed as activators. MCF 10A DNA re-replication, Hoechst nuclear intensity, 48 h. 350,000 compounds, 2.9% hits; also: % of control where 0% means no effect; nearly all actives have a fitted effect of over 50% in size
KB-V1 MDR tox: KB-V1 MDR subline cytotoxicity. KB-V1 MDR cells viability, CellTiter-Glo, 72 h. Potency, µM (titrated, usually from 46.1 µM), usual class: cytotoxic. 400,000 compounds, 3.4% hits; also: % is scaled to controls: 0 for no effect and ±100 for the full control effect; nearly all actives have a fitted effect of over 60% in size
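KB-V1 MDR subline cells in DMEM (phenol-red free, 10% FBS) exposed to compounds in qHTS concentration series for 72 h at 37 degrees C. Viability read by CellTiter-Glo luminescence; concentration-effect curves fitted after normalization and correction.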
RGS4 inh: inhibitors of human regulator of G protein signaling 4. P49798. Transcreener GDP fluorescence polarization, RGS4-accelerated GTP hydrolysis. Potency, µM (titrated, usually from 114 µM), for inactives: at the highest dose activity change, negative = inhibition, actives largely listed as inhibitors. 390,000 compounds, 0.039% hits. AID 504845; also: % is scaled to controls: 0 for no effect and ±100 for the full control effect; nearly all actives have a fitted effect of over 75% in size
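MLSMR compounds (23 nl, pin-transferred) preincubated 10 min at room temperature with a 500nM (2x) first reagent, then RGS4 at 900nM (2x) plus Transcreener GDP mix added; fluorescence polarization (620/688 nm) read before and after 90 min at 30 °C.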
SW480 rereplic: inducers of DNA re-replication in SW480 colon cancer cells | SW480 DNA re-replication, Hoechst DNA content imaging, 48 h | Potency, µM (highest dose often 46.1 µM), for the others: top-dose re-replication activation, hits mostly activators | 340,000 compounds, 1.8% hits | AID 624297; also: % of control where 0% means no effect; nearly all actives have a fitted effect of over 55% in size
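DNA re-replication was detected as more nuclei of elevated Hoechst intensity after 48 hr exposure to compound (23 nL pinned per well of 250 cells).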
TSG101-PTAP inh: blocks PTAP/TSG101 interaction to inhibit HIV-1 budding; Q99816; Fluorescence polarization, FITC-PTAP peptide / Tsg101 binding; Potency, µM (highest dose often 115 µM), for inactives: at the highest dose activity change, negative = inhibition, most hits filed as inhibitors; 340,000 tested, under 10 active; active = well fitted inhibition curve with a large enough effect in the main read-out, with a control signal flat, not every such curve was filed as active; inconclusive = small, poorly fitted or top-dose-only effect, or effect the other way, or a change in a side signal; inactive = no such curve, though single readings can be large or run the other way; also: % of control where 0% means no effect
Target sequence (Q99816 whole entry, looked up): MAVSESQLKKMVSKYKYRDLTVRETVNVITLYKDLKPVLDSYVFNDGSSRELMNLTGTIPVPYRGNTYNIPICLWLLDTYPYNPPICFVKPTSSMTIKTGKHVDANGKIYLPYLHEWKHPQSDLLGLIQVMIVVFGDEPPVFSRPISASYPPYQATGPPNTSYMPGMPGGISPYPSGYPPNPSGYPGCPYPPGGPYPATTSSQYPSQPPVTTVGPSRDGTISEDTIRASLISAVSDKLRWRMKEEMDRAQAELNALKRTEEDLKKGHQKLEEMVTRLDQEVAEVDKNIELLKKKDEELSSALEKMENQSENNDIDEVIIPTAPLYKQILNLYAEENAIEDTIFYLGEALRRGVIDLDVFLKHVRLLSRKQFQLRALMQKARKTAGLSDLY
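Fluorescence polarization binding of Tsg101 binding domain (10 uM final) to FITC-labeled PTAP peptide (50 nM final) in HEPES pH 7.5 buffer with NaCl, Tween 20, EDTA, TCEP. Compounds added before peptide; binding 20 min at RT.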
* hit, by the source's call; i = inactive; ? = inconclusive; . = not tested or not shown. Rows were chosen to be rich in hits. Some 6.6% of all compounds tested hit in one or more screens of this group. Unless noted, calls follow the shape of the dose curve; as a rule, active = well fitted curve in the direction sought with a large enough effect; inconclusive = small, poorly fitted or top-dose-only effect, or another doubt; inactive = no such curve, though single readings can be large; an effect the other way counts as inactive or inconclusive. Potency is read from the fitted curve at half-maximal effect.

SMILES	KB-3-1 tox	MCF10A rereplic	KB-V1 MDR tox	RGS4 inh	SW480 rereplic	TSG101-PTAP inh
Cc1ncsc1C(=O)Nc1nc2c(s1)CCCC2	16µM*	5%	13µM*	3%	?	-3%
COc1ccccc1CN(C)CC(=O)Nc1ccc(Cl)cc1C(F)(F)F	i	?	i	13%	9%	-2%
Cc1cc(C)cc(OC(=O)CS(=O)c2ccc(C(F)(F)F)cc2[N+](=O)[O-])c1 (centres undefined)	?	12µM*	?	-29%	?	0%
O=c1oc2ccc(Br)cc2cc1-c1nc2c(s1)CCc1ccccc1-2	i	.	i	-14%	.	.
CCOC(=O)N1CCN(C(=O)COc2cccc3c2CCN(Cc2ccccc2C)C3=O)CC1	i	-2%	?	-13%	-1%	-2%
COc1ccc(OCC(O)Cn2c(=N)n(Cc3ccccc3)c3ccccc32)cc1 (centres undefined)	?	?	?	29%	?	-1%
CCc1ccc2nc(N(Cc3cccnc3)C(=O)Cc3ccccc3)sc2c1	.	.	.	9%	.	.
COc1ccc(CNC(=O)c2cc(S(=O)(=O)N3CCCCC3)ccc2N2CCOCC2)cc1OC	i	11%	23µM*	18%	11%	2%
O=C(/C=C/c1ccc2c(c1)OCCCO2)c1ccccc1O	i	?	?	-26%	-5%	0%
COc1ccc(-n2nnnc2/C=C\Nc2ccccc2C(=O)c2ccccc2)cc1	5.8µM*	26%	4.6µM*	3%	10µM*	-2%
O=C(Nc1ccc2nc(-c3ccccc3)[nH]c2c1)c1cccs1	i	4%	i	-2%	8%	-2%
CCOC(=O)c1nc(C)nc(Sc2n[nH]c(-c3cc(C(F)(F)F)cc(C(F)(F)F)c3)n2)c1C	i	16µM*	i	5%	-20%	0%
Cc1cc(C)c[n+](C2=C([O-])c3ccccc3C(=O)/C2=N\S(=O)(=O)c2cccs2)c1	?	?	i	-9%	2.9µM*	-3%
CC(CC(=O)Nc1ccc(Cl)c(S(=O)(=O)N2CCOCC2)c1)c1ccccc1 (centres undefined)	4.6µM*	?	2.1µM*	-26%	14%	-3%
CN(C(=O)c1nn(C)c2c1COc1ccccc1-2)c1cccc(C(F)(F)F)c1	.	.	.	-9%	.	.
Cc1nc(-c2ccccc2)nc2[nH]c(=O)n(-c3ccccc3)c(=O)c12	?	-4%	21µM*	-27%	-16%	-5%
C/C(=N\NC(=O)C1COc2ccccc2O1)c1ccccn1 (centres undefined)	?	18µM*	?	10%	14%	-2%
Cc1cc(C)c2nc(NNC(=O)c3ccc(S(=O)(=O)N4CCc5ccccc5C4)cc3)sc2c1	?	?	i	-9%	12µM*	3%
O=C(Nc1cccc(Br)c1)c1ccccc1-c1ccccc1	i	?	?	-2%	-3%	-2%
CCC(Sc1nc2cc(OC)c(OC)cc2c(=O)n1Cc1ccc(Cl)cc1)C(=O)NCCOC (centres undefined)	.	.	.	-3%	.	.
Cc1ccc(NC(=O)Cn2c(=O)n(CCC(=O)NCc3ccccc3Cl)c(=O)c3ccccc32)cc1	i	.	i	-29%	.	.
CCc1ccc(CNC(=O)C(CC)n2ccc3cc(S(=O)(=O)N4CCCCC4)ccc32)cc1 (centres undefined)	i	.	i	9%	.	.
Clc1ccccc1CN1CCc2nc(N3CCN(c4ncccn4)CC3)ncc2C1	?	.	18µM*	-21%	.	.
CCn1ncc(Br)c1C(=O)Nc1ccc2c(c1)OCCO2	?	-1%	21µM*	3%	-8%	0%
O=c1c2ccccc2sc2nc(CCl)nn12	6.5µM*	?	?	-20%	-2%	-5%
CN(C)c1ccc(NC(=O)Cn2c(SCc3ccc(F)cc3)nc3cccnc32)cc1	.	.	.	-1%	.	.
